Each structure is given as a SMILES string. A number with no mark means an inactive call. Inconclusive results are not listed. Active and inactive are the calls of the source. Calls follow the shape of the dose curve; as a rule, active = well fitted curve in the direction sought with a large enough effect; inconclusive = small, poorly fitted or top-dose-only effect, or another doubt; inactive = no such curve, though single readings can be large; an effect the other way counts as inactive or inconclusive.

For experiment [1], the target named is Glutathione peroxidase 1 (Homo sapiens) (UniProt P07203). In words: Primary qHTS Assay for Inhibitors of Recombinant Selenoprotein Glutathione Peroxidase 1 (GPX1) (AID 1845191). Also: nearly all actives have a fitted effect of over 65% in size. As to activity, negative = inhibition: % is scaled to controls: 0 for no effect and ±100 for the full control effect. Conditions: recombinant GPX1, GR-coupled NADPH fluorescence, 15 min; series mostly up to 48.8 µM. In short, it runs like this:
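NADPH consumption tracked by fluorescence at 340/450 nm between t=0 and t=15 min, room temperature. Final mix: 10 nM GPX1, 100 nM glutathione reductase, 1 mM GSH, 0.5 mM NADPH, 0.5 mM cumene hydroperoxide, 0.01% BSA; 30 min compound–enzyme preincubation.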

Experiment [2] concerns the target Phospholipid hydroperoxide glutathione peroxidase GPX4 (Homo sapiens) (UniProt P36969). Description: Primary qHTS Assay for Inhibitors of Recombinant Selenoprotein Glutathione Peroxidase 4 (GPX4) (AID 1845192). Also: nearly all actives have a fitted effect of over 65% in size. As to activity change, negative = inhibition: % is scaled to controls: 0 for no effect and ±100 for the full control effect. Conditions: recombinant GPX4, GR-coupled NADPH fluorescence, 15 min; series mostly up to 50 µM. In short, it runs like this: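 NADPH consumption followed by fluorescence at 340/450 nm, t=0 and after 15 min at room temperature. Reaction started with cumene hydroperoxide (0.5 mM final) after 30 min compound–GPX4 preincubation; final 200 nM GPX4, 100 nM GR, 1 mM GSH, 0.5 mM NADPH.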
On the technique in general: Quantitative high-throughput screening tests each substance at several concentrations.

The target in experiment [3] is Luciferin 4-monooxygenase (Photinus pyralis) (UniProt P08659). Description: Primary firefly luciferase (FLuc) qHTS assay for identification of artifact compounds. (AID 1845220). Also: nearly all actives have a fitted effect of over 60% in size. Also: potency is read from the fitted curve at half-maximal effect.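 As to activity change, negative = inhibition: plate controls were DMSO vehicle for no effect and no enzyme for full effect.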 Particulars: purified firefly luciferase, luminescence, 5 min; series mostly up to 54.1 µM. A digest of the protocol:
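FLuc 10 nM; luciferin 10 uM; ATP 10 uM; Tris-acetate pH 7.6, Mg-acetate 10 mM; 15 min RT preincubation; 5 min reaction; luminescence.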

Experiment [4] has as its system Nanoluciferase (engineered Oplophorus gracilirostris luciferase). In words: Primary Nanoluciferase (NLuc) qHTS assay for identification of artifact compounds. (AID 1845222).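 Also: NLuc secreted into diluted conditioned medium of S16 cells; 0% = DMSO and -100% = no enzyme.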 Particulars: NLuc-conditioned medium, Nano-Glo luminescence, 5 min; series mostly up to 54.1 µM. A digest of the protocol:
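NLuc from S16 cell medium (1:55) plus test compounds, 15 min, room temperature. Luminescence after Nano-Glo (1:100) addition, 5 min.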

Experiment [5] in a line: Primary redox qHTS assay for identification of artifact compounds. (AID 1845223).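 Also: 0% = DMSO and 100% = reference compound.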 Particulars: Amplex Red/HRP redox cycling with DTT, fluorescence; series mostly up to 53.8 µM. In short, it runs like this: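 Redox-cycling detection via DTT (250 uM final) oxidation coupled to Amplex Red (25 uM)/HRP (250 mU/mL) in HBSS. 15 min preincubation plus 30 min after DTT, room temperature. Ex/Em 525/598 nm; 4-parameter Hill fit against DMSO and 10 uM DA3003.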

Chain of Glutathione peroxidase 1 (Homo sapiens) (P07203 whole entry, looked up): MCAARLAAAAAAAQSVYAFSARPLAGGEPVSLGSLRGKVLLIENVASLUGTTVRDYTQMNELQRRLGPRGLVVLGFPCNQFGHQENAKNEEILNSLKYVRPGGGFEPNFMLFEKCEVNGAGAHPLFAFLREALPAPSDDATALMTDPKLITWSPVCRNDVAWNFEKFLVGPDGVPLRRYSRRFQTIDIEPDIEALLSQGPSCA
Chain of Phospholipid hydroperoxide glutathione peroxidase GPX4 (Homo sapiens) (P36969 whole entry, looked up): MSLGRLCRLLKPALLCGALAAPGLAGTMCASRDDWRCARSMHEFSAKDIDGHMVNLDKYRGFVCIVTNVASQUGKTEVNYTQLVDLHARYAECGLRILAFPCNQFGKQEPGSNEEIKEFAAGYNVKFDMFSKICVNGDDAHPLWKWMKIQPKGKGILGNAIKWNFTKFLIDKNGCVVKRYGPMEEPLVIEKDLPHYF

`CC(C)(C)c1ccc(S(=O)(=O)Nc2ccc(Cl)cc2C(=O)c2cc[n+]([O-])cc2)cc1`: the Potency result in experiment [1], in experiment [2], in experiment [3], in experiment [4] and in experiment [5] was “inactive” each time.
As to `COc1ccc(/C=C\C(=O)O)c(O[C@@H]2O[C@H](CO)[C@@H](O)[C@H](O)[C@H]2O)c1`, the Potency result in experiment [1], in experiment [2], in experiment [3], in experiment [4] and in experiment [5] was “inactive” throughout.
In the case of `N#CC(c1ccnc(OCc2ccc(CN3CCOCC3)cc2)n1)c1nc2ccccc2s1` (centres undefined), the Potency result in experiment [1], in experiment [2], in experiment [4] and in experiment [5] was “inactive” throughout. The Potency in experiment [3] was 0.426 µM (active).
Consider `O=C(/C=C/c1cccc(S(=O)(=O)Nc2ccccc2)c1)NO`, for which the Potency result in experiment [1], in experiment [2], in experiment [3] and in experiment [4] was “inactive” each time.
For the compound `COC(=O)C1=CO[C@@H](O[C@@H]2O[C@H](CO)[C@@H](O)[C@H](O)[C@H]2O)C2C1C(=O)C[C@H]2C` (some centres undefined), the Potency result in experiment [1], in experiment [2], in experiment [3], in experiment [4] and in experiment [5] was “inactive” each time.
Regarding `CC(C)(O)CC(CO)NC(=O)CC(O)CC(=O)Cc1ccccc1` (centres undefined), the Potency entry in experiment [1], in experiment [2], in experiment [3], in experiment [4] and in experiment [5] was “inactive” throughout.
For the compound `CN1CCN(Cc2ccc(-c3cnc4[nH]cc(-c5ccc6[nH]ccc6c5)c4c3)cc2)CC1`, the Potency result in experiment [1], in experiment [2], in experiment [4] and in experiment [5] was “inactive” throughout. Besides, the Potency in experiment [3] is 6.75 µM (active).
Take `CC(C)(O)/C=C/C1=CC(=O)[C@@](C)(O)C[C@H]1O`: the Potency entry in experiment [1], in experiment [2], in experiment [3], in experiment [4] and in experiment [5] was “inactive” in each case.
Regarding `CC1OC(OC2C(OC3C(O[C@H]4CC[C@@]5(C)C(CC[C@]6(C)C5C(=O)C=C5C7CC(C)(C)CC(O)[C@]7(C)CC[C@]56C)C4(C)C)OC(C(=O)O)C(O)C3O)OCC(O)C2O)C(O)C(O)C1O` (some centres undefined), the Potency entry in experiment [1] and in experiment [2] was “inactive” each time. The activity change, negative = inhibition in experiment [3] was 2.88% [at 11.6 µM]. Further, in experiment [4], the activity, negative = inhibition is -14.3% [at 11.6 µM]. Moreover, the redox activity (% of DA3003) in experiment [5] is 2.04% [at 11.5 µM].
Turning to `COC(=O)C1=CO[C@@H](O[C@@H]2O[C@H](CO)[C@@H](O)[C@H](O)[C@H]2O)[C@@H]2C(CO)=CC[C@]12O`, the Potency result in experiment [1], in experiment [2], in experiment [3], in experiment [4] and in experiment [5] was “inactive” in each case.
Regarding `CC(C)c1ccc2c(c1)C(=O)CC1[C@@](C)(C(=O)O)CCC[C@]21C` (some centres undefined), the Potency result in experiment [1], in experiment [2], in experiment [3], in experiment [4] and in experiment [5] was “inactive” throughout.
Turning to `C=C(CO)C12OC1C1(C)C(=CC2=O)C(O)C(O)CC1C` (centres undefined), the Potency entry in experiment [1], in experiment [2], in experiment [3], in experiment [4] and in experiment [5] was “inactive” each time.
With `CC(C)CC(=O)OC1OC=C(CO[C@@H]2O[C@H](CO)[C@@H](O)[C@H](O)[C@H]2O)C2CC(O)C(O)(CO)C12` (some centres undefined), the Potency result in experiment [1], in experiment [2], in experiment [3], in experiment [4] and in experiment [5] was “inactive” each time.
`OC[C@H]1O[C@@H](OCCc2ccc(O)cc2)[C@H](O[C@@H]2OC[C@](O)(CO)[C@H]2O)[C@@H](O)[C@@H]1O`: the Potency entry in experiment [1], in experiment [2], in experiment [3], in experiment [4] and in experiment [5] was “inactive” each time.
As for `OC[C@@]1(O)CO[C@@H](OC[C@H]2O[C@@H](Oc3c[nH]c4ccccc34)[C@H](O)[C@@H](O)[C@@H]2O)[C@@H]1O`, the Potency result in experiment [1], in experiment [2], in experiment [3], in experiment [4] and in experiment [5] was “inactive” throughout.
Consider `CC[C@H]1OC(=O)[C@H](C)[C@@H](O[C@H]2C[C@@](C)(OC)[C@@H](O)[C@H](C)O2)[C@H](C)[C@@H](O[C@@H]2O[C@H](C)C[C@H](N(C)C)[C@H]2O)[C@](C)(O)C[C@@H](C)C(=O)[C@H](C)[C@H]2OC(=O)O[C@@]21C`, for which the Potency result in experiment [1], in experiment [2], in experiment [3], in experiment [4] and in experiment [5] was “inactive” each time.
For the compound `C=C1CN(Cc2ccc(C(=O)Nc3ccccc3N)cc2)C(=O)c2ccccc21`, the Potency result in experiment [1], in experiment [2], in experiment [3], in experiment [4] and in experiment [5] was “inactive” throughout.
For `O=C1C=CC(O)(/C=C/C(=O)OC[C@H]2O[C@@H](Oc3ccc(O)cc3)[C@H](O)[C@@H](O)[C@@H]2O)C=C1`, the Potency entry in experiment [1], in experiment [2], in experiment [3], in experiment [4] and in experiment [5] was “inactive” throughout.
In the case of `CC(C)c1cccc2c(-c3ccccc3)cc(-c3ccc(-c4ccc(C(=O)O)cc4)[nH]3)nc12`, the Potency entry in experiment [1], in experiment [2], in experiment [3], in experiment [4] and in experiment [5] was “inactive” each time.
Consider `CC(C)=CCC/C(C)=C/CCC1(C)Oc2c(c(O)cc3c2CN(C(CCC(=O)O)C(=O)O)C3=O)CC1O` (centres undefined), for which the Potency entry in experiment [1], in experiment [2], in experiment [3], in experiment [4] and in experiment [5] was “inactive” throughout.
In the case of `NCCCNc1ccc(Nc2nccc(Nc3cc(C4CC4)[nH]n3)n2)cc1`, the Potency entry in experiment [1], in experiment [2], in experiment [3], in experiment [4] and in experiment [5] was “inactive” throughout.
Turning to `CC(C)C(CO)Nc1nc(Nc2cc(N)cc(Cl)c2)c2ncn(C(C)C)c2n1` (centres undefined), the Potency result in experiment [1], in experiment [2], in experiment [3], in experiment [4] and in experiment [5] was “inactive” in each case.
As to `COc1ccc([C@@]2(O)c3c(ccc4c3OC(C)(CCC=C(C)C)C=C4)NC(=O)[C@@H]2OC)cc1` (some centres undefined), the Potency result in experiment [1], in experiment [2], in experiment [3], in experiment [4] and in experiment [5] was “inactive” throughout.

The values are drawn from PubChem BioAssay (NCATS).
